KAT2A inh: inhibitors of human GCN5L2 histone acetyltransferase. AID 504327. GCN5L2 HAT assay, ThioGlo1 CoA-SH fluorescence. Q92830. actives 0.21% (n = 390,000). Potency, µM (highest dose often 58.9 µM), most hits filed as inhibitors
Target sequence (Q92830 whole entry, looked up): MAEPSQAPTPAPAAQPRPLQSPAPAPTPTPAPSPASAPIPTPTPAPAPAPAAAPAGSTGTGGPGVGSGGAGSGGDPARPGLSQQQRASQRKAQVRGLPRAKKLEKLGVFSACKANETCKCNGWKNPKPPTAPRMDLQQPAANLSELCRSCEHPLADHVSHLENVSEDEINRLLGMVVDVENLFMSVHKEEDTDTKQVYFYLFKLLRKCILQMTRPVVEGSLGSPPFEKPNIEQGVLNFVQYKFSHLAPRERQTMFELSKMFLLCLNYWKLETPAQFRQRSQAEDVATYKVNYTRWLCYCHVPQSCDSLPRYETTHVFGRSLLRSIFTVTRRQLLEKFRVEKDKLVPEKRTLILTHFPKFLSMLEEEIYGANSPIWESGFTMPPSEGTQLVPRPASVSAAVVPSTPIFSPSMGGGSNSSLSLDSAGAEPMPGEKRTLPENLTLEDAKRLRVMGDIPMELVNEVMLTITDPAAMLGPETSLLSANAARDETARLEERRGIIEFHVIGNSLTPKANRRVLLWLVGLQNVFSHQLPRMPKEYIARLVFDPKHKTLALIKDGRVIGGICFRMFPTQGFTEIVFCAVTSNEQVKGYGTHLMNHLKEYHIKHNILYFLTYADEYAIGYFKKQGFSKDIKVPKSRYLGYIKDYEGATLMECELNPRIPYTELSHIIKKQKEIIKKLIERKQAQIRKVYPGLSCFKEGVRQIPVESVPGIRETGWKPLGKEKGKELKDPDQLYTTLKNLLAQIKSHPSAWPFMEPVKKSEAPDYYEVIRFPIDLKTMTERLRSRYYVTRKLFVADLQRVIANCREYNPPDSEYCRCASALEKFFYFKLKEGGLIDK
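ThioGlo1-coupled HAT assay: 20nM GCN5L2, 70uM acetyl-CoA, 75uM H3(1-25) peptide, pH 7.5. Fluorescence read at 340/540nm at start and after 20 min at room temperature.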
TRb SRC2 PPI: disrupts binding of human TR beta to SRC2. actives 0.065% (n = 280,000). Potency, µM (top dose mostly 106 µM), hits mostly inhibitors. TRbeta-SRC2 peptide binding, fluorescence polarization; receptor liganded with 1 µM T3. AID 1469; also: nearly all actives have a fitted effect of over 50% in size
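Human TRb ligand-binding domain (0.6 uM) is mixed with 20 nM Texas Red SRC2 peptide and 1 uM T3; after compound addition and 5 hr at ambient temperature, polarization is measured and normalized to unbound and bound controls.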
TR SRC2 fluor cs: Texas Red fluorescence interference in TRb-SRC2 counter-screen; TRb/SRC2 Texas Red total fluorescence interference; Potency, µM (series often up to 106 µM); actives 0.29% (n = 280,000); AID 1479; active = well fitted curve in either direction with a large enough effect; inconclusive = small, poorly fitted or top-dose-only effect
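Flags fluorescent or light-absorbing compounds by total fluorescence, S + 2P, at 555 nm excitation and 632 nm emission. Mixture: 20 nM Texas Red SRC2 peptide, 0.6 uM human TRb LBD, 1 uM T3, 5% DMSO; compound exposure 5 h at ambient temperature.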
RGS12 GoLoco inh: inhibitors of human Gai1-RGS12 GoLoco interaction (red fluorophore); P63096; Gai1:RGS12 GoLoco peptide FP, rhodamine, 10 min; Potency, µM (series often up to 61.6 µM), actives largely listed as inhibitors; actives 0.44% (n = 230,000); AID 880; active = well fitted inhibition curve with a large enough effect, not every such curve was filed as active; inactive = no such curve, though single readings can be large or run the other way; also: nearly all actives have a fitted effect of over 30% in size
VDR inh: blocks the human vitamin D receptor; P11473; Potency, µM, hits mostly inhibitors; VDR-SRC2-3 peptide fluorescence polarization, 2 h; actives 0.93% (n = 400,000)
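The screen uses fluorescence polarization to detect compounds that interfere with recruitment of the SRC2-3 coactivator peptide to VDR; plates are read after 2 h at room temperature.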
Hits are given with their value; 0 = inactive; ? = inconclusive; - = no result given; ! = repeats disagree; [ ] = remark or other dose. This is a sample that favours compounds with a hit; in the whole collection about 1.2% have one here. Unless noted, calls follow the shape of the dose curve; as a rule, active = well fitted curve in the direction sought with a large enough effect; inconclusive = small, poorly fitted or top-dose-only effect, or another doubt; inactive = no such curve, though single readings can be large; an effect the other way counts as inactive or inconclusive.

SMILES	KAT2A inh	TRb SRC2 PPI	TR SRC2 fluor cs	RGS12 GoLoco inh	VDR inh
O=C1/C(=C\c2ccc(O)c(O)c2)SC(=S)N1Cc1ccccc1	0	-	-	-	0
COc1ccc(C2C=C3CNS(=O)(=O)C3CC2OC(=O)c2cccc(C)c2)cc1 (configuration not stated)	-	0	0	-	0
CCCCCCCCCCCCCCCCCCCCCCCCCCCCCC	0	0	?	-	0
Cc1ccc(Nc2nc(N/N=C/c3c[nH]c4ccccc34)nc(N3CCOCC3)n2)cc1	0	0	631µM[quencher]	0	0
CC1=CC(C#N)(C#N)C(C#N)(C#N)C(c2ccccc2)N1 (configuration not stated)	0	0	0	32µM	-
C=CCc1cccc(/C=N/NC(=O)CN2CCN(Cc3ccccc3)CC2)c1O	0	0	0	-	0
Cc1ccc2nc(-c3ccc(NS(C)(=O)=O)cc3)cc(-c3ccccc3)c2c1	0	-	-	0	0
COc1cccc(-c2nnc(SCC(=O)NCc3ccc4c(c3)OCO4)n2Cc2ccco2)c1	40µM	0	0	0	0
CC(C1CC2CCC1C2)n1c(-c2ccco2)n[nH]c1=S (configuration not stated)	0	0	0	0	79µM
CCC1(C)Cc2sc3c(=O)[nH]c(=S)[nH]c3c2CO1 (configuration not stated)	25µM	0	0	0	0
O=C(Cn1c2[n+](c3ccc(C(F)(F)F)cc31)CCCCC2)Nc1ccc(Br)cc1	0	0	0	18µM	0
COC1[C@@H](OC)C[C@H](C)[C@@H](OC)C2=CC(=O)C=C(NC(=O)/C(C)=C/C=C\[C@H](OC)[C@@H](OC(N)=O)/C(C)=C/[C@@H]1C)C2=O (some centres not stated)	0	0	0	-	79µM
CCSc1ncc(Cl)c(C(=O)Nc2nc3ccc(S(C)(=O)=O)cc3s2)n1	0	0	35µM[quencher]	-	0
OC[C@H](O)[C@H](O)[C@@H](O)[C@@H](O)[C@@H]1SC(c2ccccc2)=NN1c1ccccc1	0	0	0	0	22µM
Cc1coc2c1C(=O)C(=O)c1c-2ccc2c1CCCC2(C)C	28µM	0	0	0	28µM
O=C(Nc1nnc(S(=O)(=O)N2CCCC2)s1)c1ccc(F)cc1	0	0	0	-	0
Cc1ccc(/C=C2/NC(=O)N(Cc3ccccc3)C2=O)o1	?	0	0	0	89.1µM
CCOC(=O)C1OC1c1ccccc1 (configuration not stated)	-	0	0	0	-
Cc1ccc(S(=O)c2ccc(NC(=O)C3CC3)cc2C#N)cc1 (configuration not stated)	0	0	0	0	70.8µM
CCOc1cccc(C2C=C(c3ccc4c(c3)OCO4)NC(c3ccc(Br)cc3)N2)c1O (configuration not stated)	-	-	-	-	0
FC(F)Oc1ccc(NC(=S)NNc2ccnc3cc(Cl)ccc23)cc1	0	0	0	0	35µM
CCCCCCCC/C=C\CCCCCCCC(=O)OC	-	0	0	-	-
Nc1cc(S(=O)(=O)Nc2cc(Cl)ccc2Cl)ccc1N1CCOCC1	0	0	0	0	35.5µM
Cc1ccccc1NC1=NC(C)(C)N=C(N)N1	0	0	0	0	0
Cc1ccc(CNC(=O)CCN2C(=O)C(C)Oc3ccc(C)cc32)cc1 (configuration not stated)	0	0	35.5µM[quencher]	-	0
SMILES	KAT2A inh	TRb SRC2 PPI	TR SRC2 fluor cs	RGS12 GoLoco inh	VDR inh
COCCCNC1=C(Cl)C(=O)c2ccccc2C1=O	0	0	0	0	0
COc1ccc(CCNC(=O)c2csc3c2CCCCC3)c(OC)c1	0	0	20µM[quencher]	-	0
CC(=O)Nc1ccc(S(=O)(=O)NC2=NCN(C)CN2)cc1	0	0	0	0	0
CCN1C(=O)c2ccccc2Sc2ccc(NC(=O)Nc3cccc([N+](=O)[O-])c3C)cc21	0	0	0.0005µM[quencher]	-	0
O=C(Cc1ccccc1)Nc1ccc2c(c1)OC1(CCCC1)O2	0	-	-	-	0
O=C(O)COc1cccc(/C=C2/SC(=S)N(Cc3ccccc3)C2=O)c1	0	-	-	-	79µM
OCC(CO)(CO)COCC(CO)(CO)CO	-	0	0	-	-
CCOC(=O)C1=C(C)N=c2s/c(=C\c3ccc(OCC(=O)O)cc3)c(=O)n2C1c1ccc(Cl)cc1 (configuration not stated)	0	-	-	-	79.4µM
CCCCC1(CO)C(=O)N(c2ccccc2)N(c2ccccc2)C1=O	0	0	0	0	0
CSc1ccc(/C=C/c2nc3ccccc3n2S(=O)(=O)c2ccc(Br)cc2)cc1	0	0	0	-	0
Clc1ccccc1-c1cncnc1NCc1cccs1	0	-	-	0	?
COc1ncc2nc(-c3cccs3)c(=O)n(CCC#N)c2n1	35µM	-	-	0	0
COc1ccc(C2CC(c3ccccc3)=NN2C(=O)COC(=O)c2cc(S(=O)(=O)N3CCOCC3)ccc2Cl)cc1 (configuration not stated)	0	0	0	13µM	0
O=C(c1ccccc1)C1CCN(C(=O)c2ccc(Cl)cc2)CC1	0	-	-	-	0
O=C(O)CN1C(=O)/C(=C\c2cc(Br)ccc2OCc2ccc(Cl)cc2)SC1=S	0	-	-	-	40µM
O=C(Nc1ccccc1)c1ccc2nc(-c3ccco3)c(-c3ccco3)nc2c1	?	0	0	0	?
COc1cc(N2C(=O)C=CC2=O)c(OC)cc1Cl	?	0	0	0	28.2µM
O=C(O)c1cc(-c2ccco2)nn1-c1ccc(Cl)cc1	20µM	0	0	0	?
O=C(CN(Cc1ccc(Br)cc1)S(=O)(=O)c1ccccc1)NCc1cccnc1	0	-	-	-	0
CC1=C(/C=C/C(=C/C=C/C(C)=C/C(=O)O)c2ccc(C)cc2)C(C)(C)CCC1	0	0	0	0	22.4µM
O=C(Nc1cccc2cccnc12)c1ccc(Br)cc1	-	-	-	-	0
COc1ccccc1NC(=O)C1=C(C)Nc2c(C(=O)Nc3cccc(C)c3)cnn2C1c1ccccc1Cl (configuration not stated)	0	0	0	-	0
COc1cc(OC)c(-c2cc(C(=O)NCc3ccc(F)cc3)c3c(-c4ccccc4)[nH]nc3n2)cc1OC	0	0	3.5µM[quencher]	-	0
CCOC(=O)OCC1OC(C#Cc2ccccc2)C=CC1OC(=O)OCC (configuration not stated)	-	0[11.2 µM]	0[11.2 µM]	-	-
COC(=O)c1ccc(-c2nc(O)c(C)s2)cc1	0	0	0	0	79µM
Cc1ccc(S(=O)(=O)N2CCN(c3nc(-c4cccs4)nc4c3ncn4COC(=O)C(C)(C)C)CC2)cc1	-	-	-	-	0
CCCC[C@]12Cc3ccccc3C(O1)c1c(cc(-c3ccccc3)oc1=O)O2	0[12.7 µM]	-	-	-	-
CC(=O)O[C@@]12CO[C@@H]1C[C@H](O)[C@@]1(C)C(=O)[C@H](O)C3=C(C)[C@@H](OC(=O)C(O)[C@@H](NC(=O)OC(C)(C)C)c4ccccc4)C[C@@](O)([C@@H](OC(=O)c4ccccc4)[C@H]21)C3(C)C (some centres not stated)	0	-	-	-	0

Compound activity: PubChem, National Center for Advancing Translational Sciences (NCATS)
